ANO1 activ: activators or potentiators of mouse TMEM16A chloride channel; AID 623877; Q8BHY3; B-score at 10 µM; HEK293 TMEM16A/YFP-H148Q/I152L, iodide quench fluorescence; active compounds read low; 0.3% of 340,000 active;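 active means fluorescence-ratio B-score plate-corrected deviation score at least 3 library SD below zero, with starting fluorescence score within 5 deviations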;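 further: channel opened by trigger with iodide after compound preincubation; score built on the fluorescence ratio of max minus min over baseline; more negative score means more quench and so TMEM16A activation or potentiation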
KCNK9 inh: blocks the human KCNK9 two-pore domain potassium channel. HEK293 KCNK9, FluxOR thallium flux fluorescence; active compounds read low. 1.2% of 310,000 active. B-score at 10 µM. Q9NPC2. AID 488922;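 active means ratio B-score over 3 SD below the library mean, with starting fluorescence within 5 SD of its mean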;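 further: negative B-score means less thallium flux so channel inhibition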
KCNK3 inh: human KCNK3 channel inhibition, primary screen | AID 602410 | 0.84% of 340,000 active | CHO-KCNK3 thallium flux, FluxOR fluorescence; active compounds read low | O14649 | B-score at 10 µM;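 active means B-score under library mean minus 4 SD, starting fluorescence ratio at most library mean plus 5 SD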;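 further: more negative B-score means stronger inhibition of thallium flux through KCNK3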
TMEM16A inh: blocks the mouse calcium-activated chloride channel TMEM16A; HEK293 TMEM16A/YFP iodide influx fluorescence, ionomycin; normalized B-score (activity score, 25-100; higher = stronger inhibition) at 10 µM; 1.2% of 310,000 active; AID 588511;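 active means ratio plate-corrected score three or more library SD toward inhibition, starting fluorescence score within five deviations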;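 further: score derived from kinetic fluorescence span divided by baseline fluorescence per well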
Kir21 block: inhibitors of mouse Kir2.1 inward-rectifier potassium channel | P35561 | HEK293-Kir2.1, FluxOR thallium flux fluorescence; active compounds read low | B-score at 10 µM | 0.85% of 310,000 active;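 active means fluorescence ratio B-score at or below minus 3 SD of library scores, with starting-brightness B-score within 2 SD, cut at about -4.2 in these data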;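 further: channel flux triggered by added potassium and thallium sulfate stimulus; B-score of peak minus minimum fluorescence over baseline after thallium stimulus; more negative B-score means stronger Kir2.1 block with less thallium influx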
The depositor's hits bear a star; i = inactive; x = not tested or not shown. Hits are enriched below; roughly 3.5% of the tested compounds scored in any of these assays.

SMILES	ANO1 activ	KCNK9 inh	KCNK3 inh	TMEM16A inh	Kir21 block
Cc1cc(C)nc(NC(=NCCc2c[nH]c3ccccc23)NC(=O)Nc2ccc(Cl)c(Cl)c2)n1	i	i	i	i	2.49
O=C(CCc1c[nH]c2ccccc12)NCC(=O)Nc1ccc(F)c(F)c1F	-6.34*	i	i	i	-0.17
O=S(=O)(c1ccccc1)n1ccc(-c2cnc(-c3ccccc3)s2)n1	i	i	i	i	0.64
CCCc1cc(=O)oc2cc(C)cc(OC(C)C(=O)NCC(O)c3ccccc3)c12 (configuration not stated)	i	i	i	i	-0.56
Cc1ccc(C(=O)CCc2ccc(N)cc2)cc1	i	i	i	i	0.76
O=C(C1CC(c2ccc(F)cc2)=NO1)N1CCc2ccccc2C1 (configuration not stated)	i	i	i	i	-1.13
CC(=O)C1=C(O)C(=O)N(c2ccc(C(=O)O)cc2)C1c1ccccc1 (configuration not stated)	-13.8*	i	i	i	0.1
C/C(=N\NC(=O)C1CC1(c1ccccc1)c1ccccc1)c1cccc([N+](=O)[O-])c1 (configuration not stated)	i	i	i	i	-0.16
CCN(CC(=O)NC(C)C)C(=O)Cc1ccc(C)c(C)c1	i	i	i	i	-0.13
Cc1ccc(C)c(NC(=S)NCCc2ccc(F)cc2)c1	i	i	i	i	-4.5*
COc1cccc(OCCOCC(O)CN2CCN(Cc3ccc(Cl)cc3)CC2)c1 (configuration not stated)	i	i	i	i	-1.91
COc1ccc(CCNC(=O)C2CCC(C(C)(C)C)CC2)cc1OC (configuration not stated)	i	i	i	i	-9.09*
CN(C)C(=O)c1cc(C(=O)c2ccc(Cl)cc2Cl)c[nH]1	i	i	i	i	-1.47
COCCCNC(=S)N1CCCN(c2nc3cc(C)c(C)cc3cc2C#N)CC1	i	i	i	i	-0.42
O=C(O)C(=Cc1cccc([N+](=O)[O-])c1)c1ccc(Cl)cc1	i	x	i	x	x
CC(C)(C)C(=O)NC(=S)NNC(=O)c1sc2ccccc2c1Cl	-11.8*	i	i	100*	2.11
O=c1cc(CSc2nc3ccccc3[nH]2)c2ccccc2[nH]1	i	i	i	i	0.89
CNS(=O)(=O)c1cccc(C(=O)NCC(c2cccs2)N2CCOCC2)c1 (configuration not stated)	i	i	i	i	-0.91
CN(C(=O)Nc1ccc(C(C)(C)C)cc1)C1CCCCC1	i	i	i	i	1.24
NS(=O)(=O)c1ccc(NC(=O)CN2CCCN(S(=O)(=O)c3ccc(F)cc3)CC2)cc1	-7.78*	i	i	i	0.22
CN(C)c1ccc(/C=C/c2ccc3ccccc3[n+]2C)cc1	i	i	i	i	-13.9*
CC(C)(C)c1ccc(S(=O)(=O)N2CCN(CC(=O)N3CC(=O)Nc4ccccc43)CC2)cc1	-37.8*	x	i	x	x
CCOc1ccc(N2CC(C(=O)Nc3nnc(CC)s3)CC2=O)cc1 (configuration not stated)	i	i	i	i	-0.1
O=C(NCc1ccccc1)C(c1ccc(Cl)cc1)N(C(=O)c1csnn1)C1CC1 (configuration not stated)	i	i	i	i	0.44
CCn1c(SCC(=O)OCc2ccccc2)nnc1-c1ccco1	i	i	i	i	-5.87*
O=C(O)c1cc(Cl)c(Cl)cc1C(=O)Nc1cccc2cccnc12	i	i	i	i	0.28
CCOc1cc(CNCCO)cc(Br)c1OCc1ccc(Cl)cc1	i	i	i	i	-17.8*
O=[N+]([O-])c1ccc(-c2cnc(SCc3ccccc3Cl)[nH]2)cc1	i	i	i	100*	0.3
CC(C)N1CCc2c(sc(NC(=O)c3ccc4ccccc4c3)c2C(N)=O)C1	i	-7.94*	i	i	-3.79
CCOC(=O)c1cccnc1SCc1cc(=O)n2ccccc2n1	i	i	i	25*	-0.02

From PubChem
